This is an account of results in the supplement of paper PMC9694430.

The first test has as its system LOC_OS01G10900-cb004. The experiment in a line: thermal shift delta Tm vs DMSO control; higher = stronger stabilization (binding). The following applies: 12.5 µM; protein concentration 2 µM. The gist of the method: (§1)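 Rice kinase domain constructs were expressed in E. coli, purified, and tested by differential scanning fluorimetry with compound added in DMSO. Each well of a 96-well plate held 19.5 μl of 2 μM kinase in 100 mM potassium phosphate pH 7.5, 150 mM NaCl, 10% glycerol and 5 × SYPRO Orange, and fluorescence was read from 25°C to 95°C at 0.05°C/s. The melting temperature shift is the mean of triplicates, taken against protein with DMSO alone after Boltzmann fitting.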
Regarding `CC(C)(O)CC(=O)NCCn1ccc2ncnc(Nc3ccc(Oc4cccc(C(F)(F)F)c4)c(Cl)c3)c21`, the “thermal shift delta Tm” value is 1.92 °C.

Consider `CCOC(=O)c1cnc2ccc(-c3cncc(NS(=O)(=O)c4ccccc4)c3)cn12`, for which the “thermal shift delta Tm” value was determined as 1.17 °C.

For the molecule `N#Cc1c(NC(=O)c2cccc3ccccc23)sc2c1CCCC2` [JNK Inhibitor IX], the “thermal shift delta Tm” value came out at 0.06 °C.

For `CN(C)Cc1cccc(N=C(c2ccccc2)c2c(O)[nH]c3cc(C(=O)N(C)C)ccc23)c1`, the “thermal shift delta Tm” value turned out to be 0.14 °C.

Take `O=c1c(-c2ccc(O)cc2)coc2cc(O)cc(O)c12` [Genistein]: the “thermal shift delta Tm” value was found to be 0.86 °C.

As to `CCn1c2ccccc2c2cc(Nc3ccnc(NCCCN4CCOCC4)n3)ccc21`, the “thermal shift delta Tm” value came out at 0.59 °C.

As to `N#CC(=C(/N)Sc1ccccc1N)/C(C#N)=C(\N)Sc1ccccc1N`, the “thermal shift delta Tm” value is -0.2 °C.

Take `CCN(CC)CCCC(C)Nc1nc(C)cc(Nc2ccc3nc(C)cc(N)c3c2)n1` (stereo unspecified): the “thermal shift delta Tm” value was -0.35 °C.

For the molecule `c1cn2cc(-c3ccc4cn[nH]c4c3)nc(Nc3ccc(N4CCOCC4)cc3)c2n1` [Entospletinib (GS-9973)], the “thermal shift delta Tm” value was 0.19 °C.

`C[C@H]1CNC(=O)c2cnn3ccc(nc23)N[C@H](C)c2cc(F)ccc2O1`: the “thermal shift delta Tm” value is 3.91 °C.

For `CC(C)c1cnn2c(NCc3ccccc3)cc(NCCCCCCN)nc12`, the “thermal shift delta Tm” value amounted to 0.11 °C.

`C=CC(=O)Nc1cccc(Nc2nc(Nc3ccc(NC4CN(CCF)C4)cc3OC)ncc2C(F)(F)F)c1`: the “thermal shift delta Tm” value amounted to 0.12 °C.

For the molecule `CNC(=O)CN1CCC(Oc2cc3c(Nc4cccc(Cl)c4F)ncnc3cc2OC)CC1` [Sapitinib (AZD8931)], the “thermal shift delta Tm” value was determined as 0.42 °C.

Turning to `C=CC(=O)Nc1cccc(Nc2nc(Nc3ccc(N4CCN(C(C)=O)CC4)cc3OC)ncc2C(F)(F)F)c1` [Rociletinib (CO-1686, AVL-301)], the “thermal shift delta Tm” value is -0.01 °C.

For `O=C(c1ccc(/C=C/c2n[nH]c3ccccc23)cc1)N1CCNCC1`, the “thermal shift delta Tm” value came out at 1.43 °C.

As to `Cc1ccc(NC(=O)c2ccc(CN3CCN(C)CC3)cc2)cc1Nc1nc(-c2cccnc2)cs1` [Masitinib (AB1010)], the “thermal shift delta Tm” value is 0.92 °C.

Turning to `N#Cc1c(O)c2c(-c3ccc(-c4ccccc4O)cc3)csc2[nH]c1=O`, the “thermal shift delta Tm” value stood at 0.92 °C.

With `CN1CC[C@H](c2c(O)cc(O)c3c(=O)cc(-c4ccccc4Cl)oc23)[C@H](O)C1` [Flavopiridol (Alvocidib)], the “thermal shift delta Tm” value was 0.16 °C.

Take `Cc1cnc(Nc2ccc(OCCN3CCCC3)cc2)nc1Nc1cccc(S(=O)(=O)NC(C)(C)C)c1`: the “thermal shift delta Tm” value was 0.57 °C.

With `C[C@@H](Oc1ccc2[nH]nc(/C=C/c3cnn(CCO)c3)c2c1)c1c(Cl)cncc1Cl`, the “thermal shift delta Tm” value amounted to 7 °C.

Take `Nc1cccc(-c2cc3c(Oc4cccc(O)c4)ncnc3[nH]2)c1`: the “thermal shift delta Tm” value came out at 1.53 °C.

Take `CN1CCC(COc2cnc(-c3cccc(Cn4nc(-c5cccc(C#N)c5)ccc4=O)c3)nc2)CC1`: the “thermal shift delta Tm” value was found to be 0.17 °C.

As to `C[C@H](Nc1ncnc2nc[nH]c12)c1cc2cccc(Cl)c2c(=O)n1-c1ccccc1` [Duvelisib (IPI-145, INK1197)], the “thermal shift delta Tm” value amounted to 0.09 °C.

As to `CCCCNc1ncc(C(=O)NCc2ccc(-n3ccnc3)cc2)c(NC2CCC(O)CC2)n1` (stereo unspecified), the “thermal shift delta Tm” value was found to be 0.58 °C.

The subject of another test is LOC_OS01G13800-cb001. Described as above. As to conditions: 12.5 µM; protein concentration 2 µM. The gist of the method: as §1
For the molecule `Oc1c2ccccc2c2c3c(cccc13)N=N2`, the “thermal shift delta Tm” value is 0.39 °C.

As to `CSc1cccc(Nc2ncc3cc(-c4c(Cl)cccc4Cl)c(=O)n(C)c3n2)c1`, the “thermal shift delta Tm” value amounted to 0.31 °C.

For the molecule `COc1cc(Nc2ncc(F)c(Nc3ccc4c(n3)NC(=O)C(C)(C)O4)n2)cc(OC)c1OC` [R406 (free base)], the “thermal shift delta Tm” value came out at 0.48 °C.

`Cc1cn(-c2cc(NC(=O)c3ccc(C)c(Nc4nccc(-c5cnccn5)n4)c3)cc(C(F)(F)F)c2)cn1` [Radotinib]: the “thermal shift delta Tm” value was 0.87 °C.

Take `CN1CCN(Cc2ccc(-c3cnc4[nH]cc(-c5ccc6[nH]ccc6c5)c4c3)cc2)CC1`: the “thermal shift delta Tm” value was -0.19 °C.

For the molecule `CONC(=O)c1ccccc1Nc1cc(Nc2cc(C)nn2C(C)C)ncc1Cl`, the “thermal shift delta Tm” value is -0.17 °C.

As for `CNC(=O)c1cc(Oc2ccc(NC(=O)Nc3ccc(Cl)c(C(F)(F)F)c3)c(F)c2)ccn1` [Regorafenib (BAY 73-4506)], the “thermal shift delta Tm” value stood at 0.79 °C.

As to `c1cc(-c2cnn3cc(-c4ccc(OCCN5CCCCC5)cc4)cnc23)ccn1` [Dorsomorphin 2HCl], the “thermal shift delta Tm” value turned out to be 0.11 °C.

In the case of `CCCCCCCCCC(=O)CC(O)S(=O)(=O)O` (stereo unspecified) [Sodium Houttuyfonate], the “thermal shift delta Tm” value came out at 0.69 °C.

Turning to `CC(C)[C@H](CO)Nc1nc(Nc2cccc(Cl)c2)c2ncn(C(C)C)c2n1` [Purvalanol A], the “thermal shift delta Tm” value is -0.49 °C.

Consider `COc1ccc(Cl)c(Nc2nc3ccccc3nc2NS(=O)(=O)c2cccc(NC(=O)C(C)(C)N)c2)c1` [Pilaralisib (XL147)], for which the “thermal shift delta Tm” value came to 1.9 °C.

With `CC(C)Oc1ccc(-c2nn([C@@H](C)c3oc4ccc(F)cc4c(=O)c3-c3cccc(F)c3)c3ncnc(N)c23)cc1F`, the “thermal shift delta Tm” value is 0.18 °C.

Turning to `O=C(/C=C/c1ccc2ccccc2n1)c1ccncc1`, the “thermal shift delta Tm” value was found to be 0.45 °C.

For the molecule `CC(C)(O)CC(=O)NCCn1ccc2ncnc(Nc3ccc(Oc4cccc(C(F)(F)F)c4)c(Cl)c3)c21`, the “thermal shift delta Tm” value was 0.44 °C.

As to `CCOC(=O)c1cnc2ccc(-c3cncc(NS(=O)(=O)c4ccccc4)c3)cn12`, the “thermal shift delta Tm” value stood at 0.29 °C.

Turning to `N#Cc1c(NC(=O)c2cccc3ccccc23)sc2c1CCCC2` [JNK Inhibitor IX], the “thermal shift delta Tm” value was found to be 0.52 °C.

Take `CN(C)Cc1cccc(N=C(c2ccccc2)c2c(O)[nH]c3cc(C(=O)N(C)C)ccc23)c1`: the “thermal shift delta Tm” value stood at 0.49 °C.

For the molecule `O=c1c(-c2ccc(O)cc2)coc2cc(O)cc(O)c12` [Genistein], the “thermal shift delta Tm” value was -0.01 °C.

On to `CCn1c2ccccc2c2cc(Nc3ccnc(NCCCN4CCOCC4)n3)ccc21`, for which the “thermal shift delta Tm” value was -0.29 °C.

For the molecule `N#CC(=C(/N)Sc1ccccc1N)/C(C#N)=C(\N)Sc1ccccc1N`, the “thermal shift delta Tm” value worked out at 0.46 °C.

For `CCN(CC)CCCC(C)Nc1nc(C)cc(Nc2ccc3nc(C)cc(N)c3c2)n1` (stereo unspecified), the “thermal shift delta Tm” value was -0.26 °C.

On to `c1cn2cc(-c3ccc4cn[nH]c4c3)nc(Nc3ccc(N4CCOCC4)cc3)c2n1` [Entospletinib (GS-9973)], for which the “thermal shift delta Tm” value was -0.33 °C.

In the case of `C[C@H]1CNC(=O)c2cnn3ccc(nc23)N[C@H](C)c2cc(F)ccc2O1`, the “thermal shift delta Tm” value was -0.18 °C.

For the molecule `CC(C)c1cnn2c(NCc3ccccc3)cc(NCCCCCCN)nc12`, the “thermal shift delta Tm” value is -0.23 °C.

Take `C=CC(=O)Nc1cccc(Nc2nc(Nc3ccc(NC4CN(CCF)C4)cc3OC)ncc2C(F)(F)F)c1`: the “thermal shift delta Tm” value is -0.76 °C.

With `CNC(=O)CN1CCC(Oc2cc3c(Nc4cccc(Cl)c4F)ncnc3cc2OC)CC1` [Sapitinib (AZD8931)], the “thermal shift delta Tm” value is -0.22 °C.

`C=CC(=O)Nc1cccc(Nc2nc(Nc3ccc(N4CCN(C(C)=O)CC4)cc3OC)ncc2C(F)(F)F)c1` [Rociletinib (CO-1686, AVL-301)]: the “thermal shift delta Tm” value was -0.38 °C.

Take `O=C(c1ccc(/C=C/c2n[nH]c3ccccc23)cc1)N1CCNCC1`: the “thermal shift delta Tm” value was -0.18 °C.

In the case of `Cc1ccc(NC(=O)c2ccc(CN3CCN(C)CC3)cc2)cc1Nc1nc(-c2cccnc2)cs1` [Masitinib (AB1010)], the “thermal shift delta Tm” value was found to be 0.24 °C.

For the molecule `N#Cc1c(O)c2c(-c3ccc(-c4ccccc4O)cc3)csc2[nH]c1=O`, the “thermal shift delta Tm” value was 1.23 °C.

Turning to `CN1CC[C@H](c2c(O)cc(O)c3c(=O)cc(-c4ccccc4Cl)oc23)[C@H](O)C1` [Flavopiridol (Alvocidib)], the “thermal shift delta Tm” value came to 0.35 °C.

On to `Cc1cnc(Nc2ccc(OCCN3CCCC3)cc2)nc1Nc1cccc(S(=O)(=O)NC(C)(C)C)c1`, for which the “thermal shift delta Tm” value was -0.28 °C.

As to `C[C@@H](Oc1ccc2[nH]nc(/C=C/c3cnn(CCO)c3)c2c1)c1c(Cl)cncc1Cl`, the “thermal shift delta Tm” value is -0.36 °C.

Turning to `Nc1cccc(-c2cc3c(Oc4cccc(O)c4)ncnc3[nH]2)c1`, the “thermal shift delta Tm” value worked out at 0.59 °C.

In the case of `CN1CCC(COc2cnc(-c3cccc(Cn4nc(-c5cccc(C#N)c5)ccc4=O)c3)nc2)CC1`, the “thermal shift delta Tm” value is -0.5 °C.

As to `C[C@H](Nc1ncnc2nc[nH]c12)c1cc2cccc(Cl)c2c(=O)n1-c1ccccc1` [Duvelisib (IPI-145, INK1197)], the “thermal shift delta Tm” value is -0.35 °C.

In the case of `CCCCNc1ncc(C(=O)NCc2ccc(-n3ccnc3)cc2)c(NC2CCC(O)CC2)n1` (stereo unspecified), the “thermal shift delta Tm” value was -0.06 °C.
